# Bioassay records deposited in PubChem BioAssay by National Center for Advancing Translational Sciences (NCATS).
# Only some compounds are listed: those with a hit (about 7.4% of all), similar ones and a draw of the others.
# p53 reactivator – mutant p53 re-activation in reporter cells; 0.063% of 320,000 active; AID 504706; Potency, µM (doses to about 92.2 µM), actives largely listed as activators; H1299 p53-A138V BP100-luciferase reporter, luminescence, 24 h; further: nearly all actives have a fitted effect of over 45% in size
#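 p53-null H1299 cells stably carrying temperature-sensitive p53-A138V and a BP100-luciferase reporter were pinned with compounds (4-point, 1:5 series) and held 24 hrs at 37 deg C. Luminescence was read 10 min after detection reagent.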
# SMN2 splice up – enhancers of SMN2 splice variant expression. HEK293 SMN2-luciferase splicing reporter, luminescence, 30-36 h. Potency, µM (top dose mostly 46.1 µM), hits mostly activators. 2.8% of 210,000 active; further: nearly all actives have a fitted effect of over 55% in size
#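 HEK293 cells carry an SMN2 minigene-luciferase reporter in which exon 7 inclusion puts luciferase in frame. Cells were seeded at 2000 cells/well, attached for 10-12 hours, then exposed to compounds for 30-36 hours at 37C before ONE-Glo luminescence.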
# FLuc counter – counter-screen for miR-21 project: firefly luciferase inhibitors or activators | purified FLuc, Km substrates, luminescence inhibition | Potency, µM (series often up to 57.5 µM), usual class: inhibitors | 6.9% of 360,000 active | AID 588342; further: nearly all actives have a fitted effect of over 55% in size
# Target sequence (P08659 whole entry, looked up): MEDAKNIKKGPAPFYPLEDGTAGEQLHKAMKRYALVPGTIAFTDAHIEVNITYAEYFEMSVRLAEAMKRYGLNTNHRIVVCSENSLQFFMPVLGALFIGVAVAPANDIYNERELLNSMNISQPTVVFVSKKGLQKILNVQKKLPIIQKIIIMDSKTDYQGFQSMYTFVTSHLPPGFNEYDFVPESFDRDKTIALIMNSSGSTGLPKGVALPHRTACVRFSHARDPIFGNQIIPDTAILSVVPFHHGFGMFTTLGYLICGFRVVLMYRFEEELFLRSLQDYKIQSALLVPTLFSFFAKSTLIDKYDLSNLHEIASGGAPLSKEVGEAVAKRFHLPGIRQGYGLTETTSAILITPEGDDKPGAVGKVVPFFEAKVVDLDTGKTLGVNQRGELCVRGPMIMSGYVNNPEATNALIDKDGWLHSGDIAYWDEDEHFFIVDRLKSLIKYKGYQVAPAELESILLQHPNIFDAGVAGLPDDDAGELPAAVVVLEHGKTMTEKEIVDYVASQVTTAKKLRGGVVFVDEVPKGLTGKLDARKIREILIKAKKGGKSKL
#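 Biochemical qHTS of compounds, final roughly 60 µM downward over six points, against 10 nM purified firefly luciferase using Km concentrations of substrates (10 uM D-luciferin, 10 uM ATP) in Tris acetate pH 7.5 buffer; luminescence output.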
# NPC1 promoter act – activators of NPC1 promoter; Huh7 NPC1 promoter luciferase reporter, 24 h; Potency, µM (highest dose often 9.22 µM), actives largely listed as activators; 2.4% of 320,000 active; further: nearly all actives have a fitted effect of over 60% in size
#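 NPC1 promoter–luciferase Huh7 cells; 24 h compound; luminescence.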
# ELG1 genotox – inducers of genotoxicity in HEK293T ELG1-luciferase cells; HEK293T ELG1-luciferase reporter, luminescence, 16 h; Potency, µM (highest dose often 46 µM), hits mostly activators; 1.3% of 330,000 active; further: nearly all actives have a fitted effect of over 60% in size
#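 After overnight (16 hr) compound treatment at 37 °C, ELG1-luciferase HEK293T cells were lysed with ONE-Glo; luminescence quantified 30 min later at room temperature.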
# Rab9 prom act – activators of Rab9 promoter. Huh7 Rab9 promoter-luciferase reporter, luminescence, 24 h. Potency, µM (doses to about 9.22 µM), hits mostly activators. 2.8% of 320,000 active; further: nearly all actives have a fitted effect of over 60% in size
#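 Steps: seed 1500 Huh7 Rab9-luc cells per well, rest 2 h at 37 °C; add compound in DMSO; incubate 24 h; add luciferase reagent, 10 min ambient; read luminescence.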
# Hits are given with their value; i = inactive; ? = inconclusive; nt = not tested or not shown; [ ] = remark or other dose. The call rests on the fitted dose curve; in most records, active means well fitted curve in the direction sought with a large enough effect; inconclusive means small, poorly fitted or top-dose-only effect, or another doubt; inactive means no such curve, though single readings can be large; an effect the other way counts as inactive or inconclusive.
SMILES,p53 reactivator,SMN2 splice up,FLuc counter,NPC1 promoter act,ELG1 genotox,Rab9 prom act
N/C(=N\OC(=O)c1cc(Cl)ccc1Cl)c1cccnc1,?,?,9.5µM,i,21µM,?
O=C(CSc1ccccn1)c1ccc(F)cc1,?,i,19µM,?,?,?
Cc1ccc(OCC(=O)OCc2cc(=O)n3c(C)csc3n2)cc1,nt,nt,i,nt,nt,nt
CN(C)c1ccc(NC(=O)Nc2cccc(Cl)c2)cc1,?,13µM,1.3µM,2.2µM,?,1.8µM
COc1ccc(-c2coc3cc(O)c(OC)cc3c2=O)cc1,?,nt,?,i,?,?
Fc1ccc(OCc2nc(-c3cccs3)no2)cc1,?,?,11µM,3.2µM,?,2.5µM
CCOC(=O)c1nnn(CC(=O)Nc2cc(C)cc(C)c2)c1C(=O)OCC,nt,i,i,nt,nt,nt
CC(C)c1ccc(-c2noc(SCC(=O)N3CCCCC3C)n2)cc1 (centres undefined),nt,nt,3µM,nt,nt,nt
Cc1ccc(Cl)cc1NC(=O)CCn1c(=O)c2cccn2c2cccnc21,nt,nt,i,nt,nt,nt
Nc1ccc(-c2nc3ccccc3[nH]2)cc1,nt,4.5µM,9.5µM,1.6µM,2.9µM,0.45µM
O=C(COC(=O)CCc1ccccc1)NNC(=O)c1ccccc1,i,nt,nt,nt,i,nt
CC(C)[C@H](Nc1ncnc2nc[nH]c12)C(=O)O,nt,i[9.22 µM],nt,nt,nt,nt
Clc1ccc(OCCCCSc2ncccn2)cc1,i,i,?,i,i,i
N/C(=N\c1nc2ccccc2o1)NC(=O)/C=C/c1ccccc1,i,nt,i,i,i,i
O=C(O)c1cccc(-n2c(/C=C/c3ccccc3)nc3ccccc3c2=O)c1,i,nt,?,i,i,i
Cc1ccccc1-c1nc2cc(Cl)ccc2o1,?,nt,2.1µM,?,?,?
NS(=O)(=O)O,nt,i,nt,nt,nt,nt
O=C(NC1=NCCS1)c1ccc(C(F)(F)F)cc1,i,nt,11µM,2.8µM,?,i[1.84 µM]
CCOc1ccc(CN2C(=O)c3ccccc3Sc3ccc(C(=O)NC4CCC(C)CC4)cc32)cc1 (centres undefined),nt,i,i,nt,nt,nt
O=C(c1ccc(-c2ccc(Cl)cc2Cl)o1)N1CCOCC1,i,22µM,8.5µM,3.2µM,?,3.2µM
COc1cccc(OCc2cc(C(=O)N3CCN(C)C(c4ccccc4)C3)no2)c1 (centres undefined),?,nt,27µM,i,i,?
COc1ccc(-c2cc(C(=O)N3CCc4ccccc4C3)no2)cc1,i,i,17µM,i,i,i
COc1ccc(OC)c(CCNC(=O)Cn2ccc3cc(S(=O)(=O)N4CCCCC4)ccc32)c1,nt,nt,i,nt,nt,nt
COC(=O)CNC(=O)[C@@]1(C)C=C[C@@H](Cc2ccccc2)N1C(C)=O,nt,14.1µM,nt,nt,nt,nt
CCCCOc1ccc(C(=O)NCC(=O)NCC2CCCO2)cc1 (centres undefined),i,nt,i,i,i,i
SMILES,p53 reactivator,SMN2 splice up,FLuc counter,NPC1 promoter act,ELG1 genotox,Rab9 prom act
Cc1cc(C)c2c(=O)n(CC(=O)Nc3cccc(F)c3)sc2n1,i,nt,9.5µM,i,i,i
COc1ccc(N=C(N)SCc2ccccn2)cc1,35µM,i,?,i,i,i
C=CCN(C(=O)CCC(=O)Nc1cc(C)on1)C(C(=O)NC1CCCC1)c1ccc(C)cc1 (centres undefined),i,nt,i,i,i,i
Cc1ccc(-c2ccc(SCC(=O)Nc3ccc4c(c3)OCCO4)nn2)cc1,?,i,1.9µM,i,i,i
C[C@H]1O[C@@H](n2cc(F)c(=O)[nH]c2=O)[C@H](O)[C@H]1O,nt,nt,nt,i,nt,i
CCC(Sc1nc(-c2ccccc2)c(-c2ccccc2)[nH]1)C(=O)O (centres undefined),i,nt,i,i,i,i
Cc1c(NC(=O)Nc2cccc(C(F)(F)F)c2)sc2nc3n(c(=O)c12)CCC(C)CC3 (centres undefined),nt,i,i,nt,nt,nt
Cc1ccc(C=Nc2ccccc2C(N)=O)o1,?,11µM,27µM,?,?,3.5µM
O=C(CCN1C(=O)/C(=C/c2ccc(F)cc2)SC1=S)Nc1cc([N+](=O)[O-])ccc1O,i,nt,12µM,i,i,i
Brc1ccc(-c2csc(Nc3nc(-c4ccc(Br)cc4)cs3)n2)cc1,i,nt,?,i,i,i
Cc1cc(NC(=O)COC(=O)c2ccccc2S(=O)(=O)N(C)c2ccccc2)no1,i,6.3µM,i,i,i,i
COC(=O)c1sccc1NC(=O)c1ccncc1,i,i,i,i,i,i
O=C(Nc1ccccc1-c1ccccc1)C12CC3CC(CC(C3)C1)C2,i,i,?,i,i,i
C/C(=N\NC(=O)CNc1ccc(F)cc1)c1cc2ccccc2o1,i,i,?,i,i,i
COc1ccc(S(=O)(=O)c2c(Nc3ccc(C)cc3C)sc(C(=O)c3ccc(F)cc3)c2N)cc1,nt,nt,i,nt,nt,nt
CC(=O)NCc1ccc(S(=O)(=O)N2CCCN(C)CC2)cc1,i,nt,i,i,i,i
CC(=O)c1c(C)[nH]c(C(=O)NCCc2cccc(C)c2)c1C,i,i,16.9µM,?,i,?
COc1ccc(-c2nc(C#N)c(NCCc3ccccc3)o2)cc1,?,?,?,i,i,?
c1ccn2cc(C34CC5CC(CC(C5)C3)C4)nc2c1,i,i,?,i,i,i
O=C1N/C(=N/O)S/C1=C/c1cccc([N+](=O)[O-])c1,i,i,21.3µM,i,i,i
Cc1ccc(C(=O)N/C(N)=N/c2nc3ccccc3o2)cc1,i,i,i,?,?,?
C=CCNCc1ccccc1[N+](=O)[O-],i,nt,i,i,i,i
CN(C)c1ccc(NC(=O)Cn2c(SCc3ccccc3F)nc3cccnc32)cc1,nt,nt,i,nt,nt,nt
Cc1cc(-c2ccc(C(=O)O)s2)cnc1N,i,13µM,12µM,?,?,?
O=C(N/N=C\c1ccccn1)c1ccccc1O,?,i,12µM,i,?,i
CCOc1ccc2nc(NC(=O)CN3CCN(c4ccccn4)CC3)sc2c1,nt,i,?,nt,nt,nt
O=C(N/N=C/c1ccc(Cl)cc1Cl)c1cccc(N2CCCC2=O)c1,i,nt,6.75µM,i,i,i
O=C(N/N=C/c1ccsc1)c1ccc2c(c1)OCO2,?,nt,3.4µM,3.5µM,?,2.8µM
Clc1cccc(CSc2ncn(-c3ccccc3)n2)c1,?,?,19µM,i,?,i
